Results published in PubChem BioAssay (NCI).
This is part of a sample that, as a whole, favours compounds with a hit. Of some 79,000 tested, about 15% had one in any assay. Activity calls are given as the source filed them. No stated cut-off is given here; in the data, active means growth inhibition above about 70%; inactive means the rest.

Legend:
[1] = NCI Yeast Anticancer Drug Screen. Data for the rad52 strain (AID 147);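 further: 0% = growth of vehicle-treated control cultures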; details: S. cerevisiae rad52 mutant growth inhibition, stronger effect = higher value
Outline: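 Read-out: growth inhibition versus vehicle-treated controls. Cells were a DNA repair-deficient yeast strain treated with compounds.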

[2] = NCI Yeast Anticancer Drug Screen. Data for the wt1 strain (AID 149);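 further: 0% = growth of vehicle-treated wt1 cultures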; details: S. cerevisiae wt1 strain (SPY 50644) growth inhibition, stronger effect = higher value
Outline: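 Yeast wt1 strain exposed to compounds; growth inhibition measured relative to vehicle-treated controls.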

[3] = NCI Yeast Anticancer Drug Screen. Data for the mgt1 strain (AID 153); details: S. cerevisiae mgt1 mutant growth inhibition, stronger effect = higher value
Outline: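 mgt1 yeast grown with test compound; read-out is growth inhibition versus vehicle-treated cultures.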

[4] = NCI Yeast Anticancer Drug Screen. Data for the rad50 strain (AID 155);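 further: 0% = growth of vehicle-only cultures of the same strain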; details: S. cerevisiae rad50 strain growth inhibition, stronger effect = higher value
Outline: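 Yeast carrying a defined DNA repair defect were exposed to test compounds, and growth was compared with vehicle-treated controls to give percent inhibition.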

[5] = NCI Yeast Anticancer Drug Screen. Data for the mec2-1 strain (AID 157); details: S. cerevisiae mec2-1 strain, stronger effect = higher value
Outline: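 Yeast mec2-1 mutant treated with compound. Readout: growth inhibition vs vehicle controls.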

[6] = NCI Yeast Anticancer Drug Screen. Data for the rad14 strain (AID 159);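 further: 0% = growth of vehicle-treated control cultures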; details: S. cerevisiae rad14 strain growth inhibition, stronger effect = higher value
Outline: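 Yeast cells carrying a defined DNA-repair defect were exposed to compounds, and growth inhibition was calculated relative to vehicle-treated control cultures.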

[7] = NCI Yeast Anticancer Drug Screen. Data for the sgs1 mgt1 strain (AID 161);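 further: 0% = growth of cultures given vehicle only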; details: S. cerevisiae sgs1 mgt1 strain, stronger effect = higher value
Outline: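 Read-out: growth inhibition vs vehicle controls. Cells: mutant yeast strain deficient in DNA damage repair.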

[8] = NCI Yeast Anticancer Drug Screen. Data for the CLN2oe strain (AID 163);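 further: 0% = growth of vehicle-only control cultures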; details: S. cerevisiae CLN2oe strain, stronger effect = higher value
Outline: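 Read-out: yeast growth inhibition, expressed relative to vehicle-only controls. The strain bears an engineered cell-cycle alteration.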

[9] = NCI Yeast Anticancer Drug Screen. Data for the cln2 rad14 strain (AID 165);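 further: 0% = growth equal to vehicle treated cultures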; details: S. cerevisiae cln2 rad14 strain, stronger effect = higher value
Outline: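 cln2 rad14 yeast strain; compound exposure; growth inhibition read vs vehicle controls.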

[10] = NCI Yeast Anticancer Drug Screen. Data for the bub3 strain (AID 167); details: S. cerevisiae bub3 mutant strain, stronger effect = higher value
Outline: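 Compounds were applied to a genetically altered yeast strain carrying a cell-cycle control defect. Growth inhibition was scored against vehicle-treated controls.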

[11] = NCI Yeast Anticancer Drug Screen. Data for the wt2 strain (AID 169);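 further: 0% = growth of vehicle-treated yeast cultures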; details: S. cerevisiae wt2 strain growth inhibition, stronger effect = higher value
Outline: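 Read-out: growth inhibition versus vehicle-treated control cultures after compound exposure of the yeast strain.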

[12] = NCI Yeast Anticancer Drug Screen. Data for the mlh1 strain (AID 171);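 further: 0% = growth of vehicle-treated control cultures of the same strain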; details: S. cerevisiae mlh1 strain growth inhibition, stronger effect = higher value
Outline: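 Read-out: growth inhibition versus vehicle controls. Strain: engineered yeast with a defined DNA repair or cell cycle defect, compound-treated.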

[13] = NCI Yeast Anticancer Drug Screen. Data for the sgs1 strain (AID 173);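 further: 0% = growth of vehicle-only control cultures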; details: S. cerevisiae sgs1 mutant, stronger effect = higher value
Outline: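 Read-out: yeast growth inhibition relative to vehicle controls, following compound exposure of a strain with a defined DNA repair/cell cycle alteration.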

[14] = NCI Yeast Anticancer Drug Screen. Data for the mlh1 rad18 strain (AID 175); details: S. cerevisiae mlh1 rad18 strain growth inhibition, stronger effect = higher value
Outline: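 Yeast w/ defined DNA-repair lesions; compound exposure; growth vs vehicle controls → % inhibition.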

[15] = NCI Yeast Anticancer Drug Screen. Data for the rad18 strain (AID 177); details: S. cerevisiae rad18 mutant growth inhibition, stronger effect = higher value
Outline: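 Readout: growth inhibition vs vehicle controls. Cells: genetically altered yeast strain, DNA repair defect.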

[16] = NCI Yeast Anticancer Drug Screen. Data for the rad50EPP+ strain (AID 151);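 further: 0% = growth of vehicle-treated control cultures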; details: S. cerevisiae rad50 mutant strain, stronger effect = higher value
Outline: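 Growth inhibition read against vehicle controls in rad50EPP+ yeast, a strain altered in DNA damage repair, after compound exposure.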

[17] = at 5.0 µM (retest, dose inferred, filed as 0.5)
[18] = at 50.0 µM (retest, dose inferred, filed as 5.0)

Measured: growth inhibition

CN1CCc2ccccc2C1Cc1ccccc1NC(=O)c1sc2ccccc2c1Cl (stereo unspecified)
inactive: [1]; at 1.2 µM -35% | [1]; at 3.7 µM -38% | [1]; at 11.0 µM -15% | [1]; at 33.0 µM -8% | [2]; at 1.2 µM -23% | [2]; at 3.7 µM -22% | [2]; at 11.0 µM -13% | [2]; at 33.0 µM 22% | [3]; at 1.2 µM -19% | [3]; at 3.7 µM -24% | [3]; at 11.0 µM 19% | [4]; at 1.2 µM -33% | [4]; at 3.7 µM -36% | [4]; [17] 8% | [4]; at 11.0 µM -22% | [4]; at 33.0 µM 29% | [5]; at 1.2 µM -39% | [5]; at 3.7 µM -29% | [5]; [17] -7% | [5]; at 11.0 µM -2% | [5]; at 33.0 µM 36% | [5]; [18] 68% | [6]; at 1.2 µM -50% | [6]; at 3.7 µM -40% | [6]; at 11.0 µM -24% | [7]; [17] -7% | [8]; at 1.2 µM 14% | [8]; at 3.7 µM 7% | [8]; at 11.0 µM 14% | [8]; at 33.0 µM 62% | [9]; [17] -10% | [9]; [18] 60% | [10]; at 1.2 µM -54% | [10]; at 3.7 µM -22% | [10]; [17] 7% | [10]; at 11.0 µM -33% | [10]; at 33.0 µM 22% | [11]; at 1.2 µM -13% | [11]; at 3.7 µM -13% | [11]; at 11.0 µM -3% | [12]; at 1.2 µM -22% | [12]; at 3.7 µM -16% | [12]; at 11.0 µM 8% | [13]; at 1.2 µM -25% | [13]; at 3.7 µM -20% | [13]; at 11.0 µM 18% | [14]; [17] -8% | [15]; at 1.2 µM -38% | [15]; at 3.7 µM -23% | [15]; at 11.0 µM -16% | [15]; at 33.0 µM 26%
active: [1]; at 100.0 µM 93% | [2]; at 100.0 µM 88% | [3]; at 33.0 µM 95% | [3]; at 100.0 µM 93% | [4]; [18] 97% | [4]; at 50.0 µM 96.8% | [4]; at 100.0 µM 90% | [5]; at 50.0 µM 98% | [5]; at 100.0 µM 92% | [6]; at 33.0 µM 89% | [6]; at 100.0 µM 93% | [7]; [18] 99% | [7]; at 50.0 µM 99% | [8]; at 100.0 µM 93% | [9]; at 50.0 µM 77.3% | [10]; [18] 94% | [10]; at 50.0 µM 97.5% | [10]; at 100.0 µM 92% | [11]; at 33.0 µM 89% | [11]; at 100.0 µM 93% | [12]; at 33.0 µM 90% | [12]; at 100.0 µM 93% | [13]; at 33.0 µM 90% | [13]; at 100.0 µM 89% | [14]; [18] 93% | [14]; at 50.0 µM 98.2% | [15]; at 100.0 µM 90%

O=C(CCCN1CCC2(CC1)CC(=O)N(N1CCCCCC1)C2=O)c1ccc(F)cc1
inactive: [1]; at 1.2 µM 23% | [1]; at 3.7 µM 34% | [1]; at 11.0 µM 46% | [1]; at 33.0 µM 53% | [1]; at 100.0 µM 65% | [16]; at 1.2 µM -2% | [16]; at 3.7 µM -2% | [16]; at 11.0 µM -1% | [16]; at 33.0 µM -1% | [16]; at 100.0 µM 0% | [3]; at 1.2 µM 32% | [3]; at 3.7 µM 45% | [3]; at 11.0 µM 67% | [4]; at 1.2 µM 29% | [4]; at 3.7 µM 26% | [4]; [17] 14% | [4]; at 11.0 µM 33% | [4]; at 33.0 µM 49% | [4]; [18] 46% | [4]; at 100.0 µM 61% | [5]; at 1.2 µM 25% | [5]; at 3.7 µM 28% | [5]; [17] 13% | [5]; at 11.0 µM 31% | [5]; at 33.0 µM 40% | [5]; [18] 41% | [5]; at 50.0 µM 45.8% | [5]; at 100.0 µM 45% | [6]; at 1.2 µM 45% | [6]; at 3.7 µM 51% | [6]; at 11.0 µM 64% | [7]; [17] 45% | [8]; at 1.2 µM 49% | [8]; at 3.7 µM 45% | [8]; at 11.0 µM 58% | [9]; [17] 63% | [10]; at 1.2 µM 40% | [10]; at 3.7 µM 41% | [10]; [17] 36% | [10]; at 11.0 µM 51% | [10]; at 33.0 µM 61% | [10]; [18] 41% | [10]; at 100.0 µM 66% | [11]; at 1.2 µM 20% | [11]; at 3.7 µM 32% | [11]; at 11.0 µM 41% | [11]; at 33.0 µM 53% | [11]; at 100.0 µM 68% | [12]; at 1.2 µM 25% | [12]; at 3.7 µM 30% | [12]; at 11.0 µM 41% | [12]; at 33.0 µM 52% | [12]; at 100.0 µM 63% | [13]; at 1.2 µM 43% | [13]; at 3.7 µM 45% | [13]; at 11.0 µM 65% | [14]; [17] 25% | [14]; [18] 56% | [15]; at 1.2 µM 29% | [15]; at 3.7 µM 49% | [15]; at 11.0 µM 57% | [15]; at 33.0 µM 66% | [15]; at 100.0 µM 65%
active: [3]; at 33.0 µM 75% | [3]; at 100.0 µM 89% | [4]; at 50.0 µM 80.8% | [6]; at 33.0 µM 73% | [6]; at 100.0 µM 87% | [7]; [18] 74% | [7]; at 50.0 µM 84.4% | [8]; at 33.0 µM 71% | [8]; at 100.0 µM 79% | [9]; [18] 82% | [9]; at 50.0 µM 72% | [10]; at 50.0 µM 73.3% | [13]; at 33.0 µM 73% | [13]; at 100.0 µM 77% | [14]; at 50.0 µM 76%
